GRP78 ERSR act: ER stress response induction in glioma. AID 602332. Potency, µM, without a hit: at the highest dose activation, hits mostly activators. U87-MG GRP78 promoter luciferase reporter, 16 h. 0.02% of 420,000 active; further: series mostly up to about 76 µM; % of control where 0% means no effect; nearly all actives have a fitted effect of over 35% in size
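Stably transfected U87-MG human glioma cells carrying a GRP78-based luminescent sensor were seeded at 1000 cells/well, pin-dosed with compounds and incubated 16 h. Luciferase reagent was then added, and end-point luminescence was read after 10 min at room temperature.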
ALOX12 inh: blocks human arachidonate 12S-lipoxygenase; AID 1671190; P18054; Potency, µM (highest dose often 108 µM), without a hit: top-dose activity change, negative = inhibition, most hits filed as inhibitors; purified 12hLO, xylenol orange hydroperoxide absorbance; 1.1% of 580,000 active; further: on the % scale 0 is the no-effect control and ±100 the full control effect
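Hydroperoxide product was detected by ferrous iron/xylenol orange as the 573 to 405 nm absorbance ratio. Arachidonic acid at 40 uM (final) was turned over for 30 min at room temperature by 150 nM human 12hLO, pH 7.0 Hepes buffer, after 15 min compound preincubation.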
Apoferritin bind: candidate novel general anesthetic via apoferritin binding | apoferritin/1-aminoanthracene competitive binding, fluorescence | Potency, µM (top dose mostly 77.5 µM), for the others: at the top dose activity change, negative = displacement, most hits filed as inhibitors | 0.074% of 350,000 active; further: on the % scale 0 is the no-effect control and ±100 the full control effect; nearly all actives have a fitted effect of over 20% in size
Target sequence (P02791 2-175 limits assumed): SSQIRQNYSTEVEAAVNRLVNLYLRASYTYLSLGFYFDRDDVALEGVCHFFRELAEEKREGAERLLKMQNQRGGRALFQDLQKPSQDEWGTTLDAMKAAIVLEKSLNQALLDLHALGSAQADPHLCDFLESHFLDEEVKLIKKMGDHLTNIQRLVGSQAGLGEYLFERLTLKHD
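10 uM apoferritin + 50% sat. 1-AMA, PBS; cpd 10 min RT; Ex380/Em535 endpoint; normalized to free probe vs complex; 4-param Hill fit; propofol titration as pos. ctrl.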
Chronic BCR inh: chronic active BCR signaling inhibition; ABC-DLBCL IkBa-CBG/CBR reporter, luminescence ratio, 4 h; Potency, µM (highest dose often 46.1 µM), without a hit: at the top dose activity change, negative = inhibition, actives largely listed as inhibitors; 0.05% of 340,000 active; active means well fitted inhibition curve with a large enough effect in the signal ratio, with a control signal flat, not every such curve was filed as active; inconclusive means small, poorly fitted or top-dose-only effect, or effect the other way, or a change in a side signal; the % refers to the signal ratio;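 further: plate controls were basal doxycycline-induced cells for no effect and cells given 10 µM MG132 for full effect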
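TMD8 ABC-DLBCL cells carrying doxycycline-inducible green luciferase fused to IkappaBalpha plus unfused red luciferase were exposed to compounds (up to 46 uM) for 4 hrs at 37C. Activity came from the overlap-corrected green/red luminescence ratio.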
* = called active by the depositor; ? = inconclusive; · = not tested or not shown; [ ] = remark or other dose. Rows were chosen to be rich in hits. Some 1.1% of all compounds tested hit in one or more screens of this group. Unless noted, the call rests on the fitted dose curve; in most records, active means well fitted curve in the direction sought with a large enough effect; inconclusive means small, poorly fitted or top-dose-only effect, or another doubt; inactive means no such curve, though single readings can be large; an effect the other way counts as inactive or inconclusive. Potency means the concentration at half of the fitted maximal effect.

SMILES	GRP78 ERSR act	ALOX12 inh	Apoferritin bind	Chronic BCR inh
COc1ccc(NC(=O)CN(C)C(=O)c2cccc(-n3cccc3)c2)cc1	-0.2%	-29.4%	·	-5.6%
COC(=O)c1cccc(NC(=O)c2ccc3c(c2)N(C)C2CCCCCN2C3=O)c1 (configuration not stated)	·	34.9%	·	·
FC(F)(F)c1ccccc1/C=N/NC(=S)NCc1ccccc1	·	39.8µM*	·	·
Cc1cc2oc(=O)cc(CN3CCN(C(=O)C4COc5ccccc5O4)CC3)c2cc1C (configuration not stated)	·	-24.8%	·	·
CCCCc1ccc(NC(=S)Nc2ccc(Nc3ccc(OC)cc3)cc2)cc1	3.4%	35.5µM*	-23.8%	11.8%
Cc1cccc(NC(=O)c2nc[nH]c2C(=O)N[C@@H](C)C(=O)OC(C)(C)C)c1	-2.7%	0.0%	17.8µM*	12.9%
CCCCOc1ccc(Cc2n[nH]c(=S)n2N)cc1	-1.5%	8.91µM*	-3.7%	-0.2%
COc1ccc(-c2nn(Cc3nc(-c4ccc(Br)cc4)no3)c(=O)c3ccccc23)cc1	·	-6.3%	·	·
CC[C@]12c3[nH]c4ccc(Cl)cc4c3CCN1C(=O)[C@@H](CC(=O)NCCN1CCOCC1)C[C@@H]2C(=O)N1CCN(C(=O)c2ccco2)CC1	-2.6%	-5.9%	·	-2.3%
COc1ccccc1OCCN1C(=O)C2(SC(NC(C)=O)=NN2C(C)=O)c2ccccc21 (configuration not stated)	·	29.7%	·	·
Clc1ccc(N/N=C/c2cccc(/C=N/Nc3ccc(Cl)c(Cl)c3)c2)cc1Cl	·	0.708µM*	·	·
CN(CCOc1ccc(F)cc1)C(=O)c1cc2ccccc2oc1=O	·	-2.9%	·	·
Cc1ccc(-n2ncc3c(NCCc4ccccc4)ncnc32)cc1	-0.6%	28.2µM*	2.8%	?
O=C(c1ccccc1)N(Cc1cccc2[nH]ccc12)C1CC1	·	-12.3%	·	·
CCN1CCN(c2ncc3c(n2)CCN(Cc2ccc(Br)s2)C3)CC1	-2.7%	?	20.3%	·
CC(OC(=O)c1ccc(C#N)cc1)C(=O)C12CC3CC(CC(C3)C1)C2 (configuration not stated)	·	-47.4%	·	·
CCN1CCN(CC(=O)Nc2ccc(Cl)c(S(=O)(=O)N(C)C)c2)CC1	-2.2%	-25.1%	1.2%	2.5%
Cc1ccc(-c2cccc(COc3cnc4c(ccn4CC(=O)O)c3)c2)cc1	·	-7.4%[176 µM]	·	·
CC(C)Cn1c(-c2ccncc2)nc2c1c(=O)[nH]c(=O)n2CC(C)C	·	7.6%	·	·
Cc1cccc(N2CC(C(=O)Nc3nnc(SCCC4OCCO4)s3)CC2=O)c1 (configuration not stated)	-1.7%	8.91µM*	?	?
Cc1ccccc1CSCC(=O)NC(=O)NCc1ccco1	-1.9%	?	?	?
CCCCCOc1ccc(CSC(=N)N)cc1[N+](=O)[O-]	-6.3%	?	8.91µM*	?
O=c1oc2c(-c3cccc(F)c3)cc(O)cc2s1	-2.6%	35.5µM*	?	0.5%
CCOc1ccc(NC(=O)c2cc(-c3ccc[nH]3)n[nH]2)cc1	·	-22.0%	·	·
CCc1ccc(NC(=O)c2cc(-c3ccc[nH]3)n[nH]2)cc1	·	28.2µM*	·	·
SMILES	GRP78 ERSR act	ALOX12 inh	Apoferritin bind	Chronic BCR inh
O=C(Cc1ccccc1)Nc1sc2c(c1C(=O)Nc1ccccc1)CCCCC2	-0.3%	?	-10.6%	·
Cc1ccc(CN2CCCC(c3nn(-c4ccc(Cl)cc4)c(=O)[nH]3)C2)cc1 (configuration not stated)	·	17.8µM*	·	·
Oc1ccc(-c2csc(Nc3ccccn3)n2)cc1O	12.9%	20µM*	-12.7%	?
O=C(C1CCN(c2nc(-c3ccccc3)nc3c2CCC3)CC1)N1C[C@H]2CC[C@H]1C2	·	28.3%	·	·
Cc1cc(Cl)ccc1OCCCc1n[nH]c(=S)n1Cc1ccco1	·	17.8µM*	·	·
COc1ccc2nc(-c3ccc4c(c3)OCO4)cc(C(=O)NCCN3CCOCC3)c2c1	·	39.8µM*	·	·
COc1ccc(CCNc2ncnc3c2cnn3-c2cccc(Cl)c2)cc1	-4.2%	39.8µM*	-6.7%	?
CC(=O)c1cccc(NC(=O)CCc2nc(CSc3nc4ccccc4o3)no2)c1	·	10.7%	·	·
Cc1ccc(-c2csc(=Nc3ccccc3)n2CCCO)cc1	-6.1%	44.7µM*	-7.9%	·
CC(=O)CCc1oc2ccc(C)cc2c1-c1ccc(C)o1	-0.1%	?	-10.4%	-4.5%
CCCCCCCCCS(=O)(=O)N/N=C/c1cccc([N+](=O)[O-])c1	-2.3%	?	7.08µM*	?
COC(=O)c1cccc(OCc2ccccc2C#N)c1	·	-45.8%	·	·
Cc1ccc(-c2csc(Nc3ccccn3)n2)cc1C	·	31.6µM*	·	·
O=C(CCS(=O)(=O)c1ccc(F)cc1)Nc1ccc(OC(F)F)c(Cl)c1	·	-8.8%	·	·
CC(C)Oc1ccc(CNC(=O)Cn2c(=O)nc3n2C(=O)N(c2ccccc2)C3)cc1	·	37.9%	·	·
COc1ccc(-c2cn(-c3ccc(C)c(Cl)c3)c(=S)[nH]2)cc1OC	1.9%	?	6.3%	?
Cc1ccc(NC(=O)Cn2c(-c3ccccc3)nc(C)c(CCO)c2=O)cc1Cl	·	18.6%	·	·
S=c1[nH]nc(C2CCCCC2)n1/N=C/c1ccccn1	-3.3%	17.8µM*	-18.8%	-7.0%
C=C(C)COc1cc(C)cc2oc(=O)c(CC(=O)Nc3nc(CC(=O)O)cs3)c(C)c12	·	-15.3%	·	·
NC(c1ccccc1)c1nnc2n1CCN(C(=O)N1CCOCC1)C2 (configuration not stated)	·	5.2%[6.33 µM]	·	·
Cc1cccc(OCC(=O)OCc2cc(=O)n3nc(C4CCCCC4)sc3n2)c1	0.4%	0.2%	15.8µM*	·
O=C(Nc1ccc(OC(F)(F)F)cc1)c1cc(-c2ccc[nH]2)n[nH]1	·	15.8µM*	·	·
COc1cccc(/C=N/n2c(C3CCCCC3)n[nH]c2=S)c1O	-0.4%	20µM*	-6.7%	-7.5%
O=C(OCCCS(=O)(=O)c1ccccc1)c1ccc(I)cc1	·	-3.5%	·	·
CCCc1noc(-c2ccn3c(CNC(=O)c4ccccc4F)nnc3c2)n1	·	50.1µM*	·	·
SMILES	GRP78 ERSR act	ALOX12 inh	Apoferritin bind	Chronic BCR inh
CCOC(=O)Nc1ccc2c(c1)N(CCCN(C)C)c1ccccc1CC2	-2.6%	-21.3%	-12.3%	?
CCc1cccc(OCCCCN(CC)CC)c1	3.0%	1.12µM*	-10.0%	9.7%
Cc1ccc(Cn2cccc2/C=N/NC(=S)Nc2ccc(C)cc2)cc1	2.1%	44.7µM*	-7.2%	0.4%
O=C(CN1C(=O)NC(c2ccc(Cl)cc2)C2=C1COC2=O)Nc1ccc(Br)cc1F (configuration not stated)	·	4.47µM*	·	·
COc1ccc2c(C)c(CCC(=O)N3CCCCC3)c(=O)oc2c1	·	8.0%	·	·
CCN1CCN(CCNC(=O)C2CCCN(c3nc4cccnc4s3)C2)CC1 (configuration not stated)	·	1.1%	·	·
NC(=O)C1(NC(=O)c2ccc(I)cc2)CCCCC1	·	0.7%	·	·

Screens from PubChem BioAssay.
